TDP1 block: inhibitors of human tyrosyl-DNA phosphodiesterase TDP1. Q9NUW8. recombinant TDP1, AlphaScreen DNA substrate cleavage. Potency, µM (top dose mostly 130 µM), without a hit: at the top dose activity change, negative = inhibition, usual class: inhibitors. 350,000 compounds, 0.28% hits; note: potency is the fitted concentration of half-maximal effect; % is set by controls: 0 for no effect and ±100 for the full control effect; nearly all actives have a fitted effect of over 40% in size
Target sequence (Q9NUW8 whole entry, looked up): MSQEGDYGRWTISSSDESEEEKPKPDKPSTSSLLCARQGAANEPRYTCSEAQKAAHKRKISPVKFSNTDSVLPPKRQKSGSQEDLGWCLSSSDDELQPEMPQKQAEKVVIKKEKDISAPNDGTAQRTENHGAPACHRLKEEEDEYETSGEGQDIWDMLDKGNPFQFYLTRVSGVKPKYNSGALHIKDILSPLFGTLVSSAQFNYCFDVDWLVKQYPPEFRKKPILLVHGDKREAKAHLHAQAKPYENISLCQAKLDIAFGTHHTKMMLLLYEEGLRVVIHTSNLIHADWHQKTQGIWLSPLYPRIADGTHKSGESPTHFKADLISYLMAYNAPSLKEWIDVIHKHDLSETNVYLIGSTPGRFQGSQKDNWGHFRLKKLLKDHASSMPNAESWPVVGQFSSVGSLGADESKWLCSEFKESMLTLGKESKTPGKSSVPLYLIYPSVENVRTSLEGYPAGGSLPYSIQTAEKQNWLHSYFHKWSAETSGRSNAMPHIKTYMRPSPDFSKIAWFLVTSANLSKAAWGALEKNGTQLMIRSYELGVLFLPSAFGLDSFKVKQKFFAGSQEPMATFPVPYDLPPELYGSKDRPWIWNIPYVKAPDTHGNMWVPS
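Here, a 5' biotin and 3' phosphotyrosine-FITC DNA oligonucleotide reports Tdp1 activity: intact substrate bridges AlphaScreen beads, while cleavage leaves a 3' phosphate and drops signal. All incubations at room temperature.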
TGFb inhibitor: inhibitors of TGF-b signaling | 410,000 compounds, 1.2% hits | HepG2 CAGA-GFP TGF-b/SMAD3 reporter, GFP fluorescence, 18 h; TGF-beta stimulated, 500 pg/mL final | Potency, µM (top dose mostly 46.1 µM), for inactives: top-dose activity, negative = inhibition, usual class: inhibitors; note: potency is the fitted concentration of half-maximal effect; % is set by controls: 0 for no effect and ±100 for the full control effect; nearly all actives have a fitted effect of over 65% in size
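Inhibition of TGF-beta-driven CAGA-GFP reporter expression in HEPG2 cells is measured by cellular GFP fluorescence after 18 h stimulation with 500 pg/mL recombinant TGF-beta in 1% FBS medium at 37 degrees C.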
HepG2 viability: counter-screen for TGF-b inhibitors: cytotoxicity in HepG2 cells; HepG2 CAGA-GFP viability, ATP luminescence, 18 h; Potency, µM (titrated, usually from 46.1 µM), for inactives: at the top dose activity change, negative = cytotoxicity, usual class: cytotoxic; 410,000 compounds, 0.76% hits; AID 588856; note: potency is the fitted concentration of half-maximal effect
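HepG2 CAGA-GFP cells (1000/well, DMEM with 1% FBS) received compound, then TGF-beta at 500 pg/mL final, and were incubated 18 hours at 37 degrees C. Viability was read by CellTiter-Glo luminescence. Media-only wells were set as complete cell-killing and DMSO as no toxicity.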
IL-1B inflam inh: blocks inflammasome-driven IL-1 beta release; THP-1 LPS/ATP IL-1B secretion, AlphaLISA, 16 h; active compounds read low; activity change, % at 57.5 µM; 360,000 compounds, 4.7% hits; AID 743279; in the data active = activity change below about -50%; inconclusive = mostly about -30% to -49%; note: % is set by controls: 0 for no effect and ±100 for the full control effect
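Secreted IL-1B measured by AlphaLISA bead assay after 16 h compound exposure of THP-1 cells; compounds (final up to 57.5 uM) added 1 h before LPS (250 ng/mL) and ATP (1.25 mM) stimulation; lower signal means less secretion.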
TDP1 cell CPT: DT40-hTDP1 cell growth loss with CPT | Potency, µM (titrated, usually from 46.2 µM), without a hit: at the highest dose activity change, negative = growth inhibition, most hits filed as inhibitors | chicken DT40 Tdp1-/-;hTDP1 cells + 20 nM CPT, ATP luminescence, 48 h | AID 686979 | 420,000 compounds, 12% hits; note: potency is the fitted concentration of half-maximal effect; % is set by controls: 0 for no effect and ±100 for the full control effect; nearly all actives have a fitted effect of over 55% in size
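Chicken DT40 Tdp1-/- cells complemented with human TDP1, 400 cells/well, exposed to compounds plus 20 nM camptothecin for at least 48 h at 37 C; viability read as ATP content by CellTiter-Glo luminescence.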
DT40 TDP1 no CPT: qHTS for Inhibitors of human tyrosyl-DNA phosphodiesterase 1 (TDP1): qHTS in cells in absence of CPT. DT40 Tdp1-/- hTDP1 cells, no CPT, ATP luminescence, 48 h. Potency, µM (series often up to 46.2 µM), for inactives: top-dose activity change, negative = growth inhibition, actives largely listed as inhibitors. 420,000 compounds, 15% hits. AID 686978, 2013; note: potency is the fitted concentration of half-maximal effect; % is set by controls: 0 for no effect and ±100 for the full control effect; nearly all actives have a fitted effect of over 55% in size
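A cellular qHTS used chicken DT40 cells lacking endogenous Tdp1 but carrying stably transfected human TDP1. Compounds were applied without camptothecin, and cell growth kinetics were judged by ATP-dependent luminescence after ≥48 hr.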
Active calls of the source: *; ? = inconclusive; / = no result shown; [ ] = dose if it differs, or a comment. Compounds with a hit are over-represented: about 19% of the library has one in this group of screens. Unless noted, calls come from the whole dose curve; as a rule, active = well fitted curve in the direction sought with a large enough effect; inconclusive = small, poorly fitted or top-dose-only effect, or another doubt; inactive = no such curve, though single readings can be large; an effect the other way counts as inactive or inconclusive.

SMILES | TDP1 block | TGFb inhibitor | HepG2 viability | IL-1B inflam inh | TDP1 cell CPT | DT40 TDP1 no CPT
Fc1ccc(-c2csc(Nc3ccccn3)n2)c(F)c1 | 5% | ? | -36% | 0 | ? | ?
Cc1cccc(NC(c2ccccc2C)c2ccc3ccc(C)nc3c2O)n1 (stereo not drawn) | 12% | ? | -9% | / | ? | 15µM*
COc1ccc(CN2CCOc3c(cc(-c4cccc(OC)n4)cc3OC)C2)c(O)c1 | / | / | / | / | -4% | -1%
COc1cc2ccccc2cc1C(=O)Nc1ccc2oc(-c3ccc(F)cc3Cl)nc2c1 | -7%[12.3 µM] | -13% | -48% | / | -14% | -10%
COc1cccc(C(NC(C)=O)c2nc(-c3cccc(C(F)(F)F)c3)cs2)c1 (stereo not drawn) | / | 6% | -31% | -18 | ? | ?
C/C=C/c1ccc(OCC(=O)Nc2cc(OC)c(OC)c(OC)c2)c(OC)c1 | 8% | -1% | 3% | -11 | 13µM* | 12µM*
COc1ccc(Cl)c(-c2cc(C(=O)Nc3ccc(F)cc3)[nH]n2)c1 | / | -9% | -44% | ? | 15µM* | 23µM*
Cc1nc2c(C(=O)N(C)Cc3ccccc3)c[nH]n2c(=O)c1Cc1ccc(Cl)cc1 | 4% | ? | -31% | / | 18µM* | ?
CN(C)c1ncc2nc(-c3ccc(Cl)cc3)c(=O)n(C3CC3)c2n1 | / | / | / | / | -1% | 1%
CCN(Cc1ccncc1)Cc1ccc2c(c1)CN(C(=O)c1cccc3c(C)c(C)[nH]c13)CCO2 | / | / | / | / | -3% | -20%
Cc1ccc(NC(=O)CCn2cnc3ccccc3c2=O)cc1 | -1% | 14% | -1% | -17 | -16% | -3%
COCCSc1ccccc1C(=O)Nc1cc(C)ccn1 | 3% | 0% | -13% | 10 | ? | 23µM*
CCN(C(=O)c1cc(S(=O)(=O)N2CCc3ccccc32)cn1C)c1ccccc1 | / | -5% | -12% | 8 | ? | ?
Cc1cc(NC(=O)Cc2ccccc2C)no1 | / | 7% | -11% | 0 | 23µM* | -23%
COc1cccc(-n2ccnc2SCC(=O)Nc2cccc(C)c2C)c1 | 9% | 12% | -14% | / | 21µM* | 16µM*
CCOc1ccccc1C(=O)NC(C)CCc1ccccc1 (stereo not drawn) | / | -7% | -1% | 13 | ? | 16µM*
Fc1ccc(CNc2nc(-c3ccc(Cl)cc3)cc(C(F)(F)F)n2)cc1 | / | ? | -39% | / | 23µM* | 18µM*
CC(=O)Nc1ccc(OCCC[n+]2ccccc2)cc1 | 0% | 6% | -10% | 0 | -3% | 22%
O=Nc1ccc(/C=C/c2ccnc3ccccc23)cc1 | / | -6% | -26% | / | 16µM* | 8.9µM*
CN(CC(=O)Nc1cccc(F)c1)C(=O)c1cn(-c2ccccc2)nc1-c1cccs1 | / | ? | -25% | -5 | ? | 13µM*
COc1cccc(CNC(=O)CNS(=O)(=O)c2ccc3nc(C)sc3c2)c1 | 3% | / | 0% | / | ? | 15µM*
Cc1ccc(S(=O)(=O)c2ncccc2[N+](=O)[O-])cc1 | / | 2.5µM* | -12% | -102* | 1.2µM* | 0.65µM*
CCC(c1nnnn1-c1ccc2c(c1)OCCO2)N1CCN(CCN2CCOCC2)CC1 (stereo not drawn) | / | / | / | -1 | -7% | 7%
O=C(O)C[C@@H](CNC(=O)COc1ccc2ccc(=O)oc2c1)c1ccc(Cl)cc1 | 2% | 12% | 14% | -4 | -9% | 3%
COc1ccc(S(=O)(=O)N(C)C[C@H]2Oc3ccc(NS(=O)(=O)c4ccccc4)cc3C(=O)N([C@H](C)CO)C[C@@H]2C)cc1 | -6% | 0% | -22% | ? | -26% | -9%
CCOc1cc2c(cc1OCC)C(c1c(F)cccc1Cl)CC(=O)N2 (stereo not drawn) | -2%[12.3 µM] | ? | -36% | / | ? | ?
CC(C)CCC(CCN1CCOCC1)c1ccc2c(c1)OCO2 (stereo not drawn) | -3% | -6% | -31% | -9 | ? | ?
C#CCOCCOCCOCCNc1nc(N2CCN(C(=O)CCCCCCCCCCNC(=O)Cn3cc(C[C@@H](C)O)nn3)CC2)nc(N2CCN(C(=O)CCCCCCCCCCNC(=O)[C@@H]([C@H](C)O)n3cc(C)nn3)CC2)n1 | 0% | ? | -1% | 8 | 7.3µM* | 7.3µM*
COc1ccc(C(CNC(=O)COc2ccc(F)cc2Br)N2CCCC2)cc1 (stereo not drawn) | 0% | 8% | -25% | -54* | ? | ?
O=C(Nn1c(C2CCC2)nc2ccccc2c1=O)C1CCC1 | 1% | 30% | -3% | -9 | -6% | -11%

Compound activity as filed in PubChem BioAssay.
